Inconclusive results are not listed. A call without a number means that no potency is given here. Calls of active or inactive are those of the source. The call rests on the fitted dose curve; in most records, active means well fitted inhibition curve with a large enough effect; inconclusive means small, poorly fitted or top-dose-only effect; inactive means flat fitted curve, though single readings scatter.

Our source for the Potency values is PubChem BioAssay (NCATS).
Potency means the concentration at half of the fitted maximal effect.

The subject of this test is CP185. The experiment in a line: qHTS profiling for inhibitors of Plasmodium falciparum proliferation (AID 504749). Further: nearly all actives have a fitted effect of over 60% in size. To be noted: P. falciparum in erythrocytes, SYBR Green DNA, 72 h; series mostly up to 28.7 µM. The procedure, abridged:
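P. falciparum-infected erythrocytes (0.3% parasitemia, 2.5% hematocrit final) were exposed to compounds for 72 h at 37 C in 5% CO2, then lysed with SYBR Green buffer overnight at room temperature; parasite DNA fluorescence was normalized to artemisinin and DMSO controls.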
(In general: In qHTS, concentration-response curves come from the screen itself.)
Turning to `S=P(N1CC1)(N1CC1)N1CC1`, the Potency result was “inactive”.

`COc1ccc(-c2ccc3cc(C(=O)O)ccc3c2)cc1C12CC3CC(CC(C3)C1)C2`: the Potency entry is “inactive”. The value for `COC(=O)Nc1nc2ccc(C(=O)c3ccccc3)cc2[nH]1` was “inactive”; that for `COc1ccc2cc3[n+](cc2c1OC)CCc1cc2c(cc1-3)OCO2` was 0.708 µM (active); that for `CNNCc1ccc(C(=O)NC(C)C)cc1` was “inactive”. The value for `N=C(N)c1ccc(OCCCCCOc2ccc(C(=N)N)cc2)cc1` was 1.12 µM (active); that for `Oc1c(Cl)cc(Cl)c2cccnc12` was 11.2 µM (active). The same measure for `CCc1cc(C(N)=S)ccn1`: “inactive”; for `COc1cc2c(Nc3ccc(Br)cc3F)ncnc2cc1OCC1CCN(C)CC1`: 3.55 µM (active). For the compound `COC(=O)Nc1nc2ccc(Sc3ccccc3)cc2[nH]1`, the Potency result is “inactive”. The value for `C1CCC(C(CC2CCCCN2)C2CCCCC2)CC1` (configuration not stated) was 10 µM (active); that for `CC(C)Cn1cnc2c(N)nc3ccccc3c21` was “inactive”; that for `CCCc1nc(C)c2c(=O)[nH]c(-c3cc(S(=O)(=O)N4CCN(CC)CC4)ccc3OCC)nn12` was “inactive”. The value for `CC(C)(Sc1cc(C(C)(C)C)c(O)c(C(C)(C)C)c1)Sc1cc(C(C)(C)C)c(O)c(C(C)(C)C)c1` was “inactive”; that for `COc1cc(NCc2ccc3nc(N)nc(N)c3c2C)cc(OC)c1OC` was 0.562 µM (active). For `CCCCOc1ccc(CC(=O)NO)cc1`, the Potency was 3.98 µM (active). In the case of `Cc1nnc(NS(=O)(=O)c2ccc(N)cc2)s1`, the Potency entry was “inactive”. For the compound `Nc1nc(N)c2nc(CNc3ccc(C(=O)NC(CCC(=O)O)C(=O)O)cc3)cnc2n1` (configuration not stated), the Potency result is “inactive”.

`CCOC(=O)[C@H](CCc1ccccc1)N[C@H]1CS[C@H](c2cccs2)CN(CC(=O)O)C1=O`: the Potency entry was “inactive”. As to `CCc1c2c(nc3ccc(OC(=O)N4CCC(N5CCCCC5)CC4)cc13)-c1cc3c(c(=O)n1C2)COC(=O)[C@]3(O)CC`, the Potency result is “inactive”. The value for `CC(C)NCC(O)c1ccc(NS(C)(=O)=O)cc1` (configuration not stated) was “inactive”; that for `CC(C)OC(=O)C(C(=O)OC(C)C)=C1SC=CS1` was “inactive”. For `CC[C@H](C)C(=O)O[C@H]1C[C@@H](C)C=C2C=C[C@H](C)[C@H](CC[C@@H]3C[C@@H](O)CC(=O)O3)[C@H]21`, the Potency result was “inactive”. The same measure for `O=c1cc(O)c(Cl)c[nH]1`: “inactive”; for `CC(=O)Oc1ccccc1C(=O)Nc1ncc([N+](=O)[O-])s1`: “inactive”; for `COc1ccc(C(=O)CC(=O)c2ccc(C(C)(C)C)cc2)cc1`: “inactive”. The value for `CNC1CCCN(c2c(F)cc3c(=O)c(C(=O)O)cn(C4CC4)c3c2OC)C1` (configuration not stated) was “inactive”.
